Shown are actives, neighbours in structure and some others; about 2.2% of the full set was active somewhere.
APP transl inh: inhibitors of APP translation via 5'UTR reporter, primary screen, APP 5'UTR luciferase, SH-SY5Y cells. SH-SY5Y APP 5'UTR-luciferase reporter, luminescence. inhibition, % at 2 µM. hit rate 0.82% among 190,000;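 active = inhibition above a set limit, derived from the sample mean plus 3 SD, cut at about 45% in these data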
BaF3 parental: parental Ba/F3 cell viability inhibition, counter-screen for JAK2V617F inhibitor project, murine pro-B, CellTiter-Glo luminescence | CellTiter-Glo ATP luminescence | inhibition, % at 5.6 µM | hit rate 1.1% among 220,000;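 active = inhibition above a per-campaign cutoff, the mean inhibition of all tested compounds plus 3 SD, cut at about 27% in these data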;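 note: 0% = DMSO wells and 100% = JAK Inhibitor I control wells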
IEC-6 cytotox: cytotoxicity in IEC-6 intestinal epithelial cells, primary screen, cytotoxicity control for KLF5 inhibitor project, cell-based, luminescence | IEC-6 cytotoxicity, luminescence viability | inhibition, % at 5 µM | hit rate 0.78% among 290,000 | AID 1825, 2009;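 note: 0% = plate median of test compound wells and 100% = cytotoxic reference compound wells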
KLF5 inhibitor: KLF5 expression inhibitors, primary screen, DLD-1 cells, luminescence. hit rate 0.23% among 290,000. inhibition, % at 5 µM. AID 1700, 2009. DLD-1 KLF5 promoter-luciferase reporter;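 active = inhibition above a per-plate limit of that plate's mean compound inhibition plus 3 SD, cut at about 60% in these data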;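 note: 0% = DMSO wells and 100% = LY294002 at 200 µM; higher means less KLF5 promoter-driven luciferase light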
aSyn 5UTR inh: MLPCN primary screen, SNCA 5' untranslated region | alpha-synuclein 5'UTR reporter, inhibitor activity | AID 1813, 2009 | hit rate 0.82% among 300,000 | inhibition, % (tested at 7.5 µM); in the data active = inhibition above about 60%;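 note: H4 neuroglioblastoma cells stably carrying SNCA 5'UTR luciferase fusion; 0% = DMSO wells and 100% = positive control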
Ba/F3 V617F tox: reduced viability of JAK2V617F-dependent Ba/F3 cells, primary screen, JAK2V617F inhibitor project, cell-based, Ba/F3 EpoR-JAK2V617F, luminescence; ATP luminescence; inhibition, % at 5.6 µM; hit rate 1.1% among 220,000; AID 1446, 2008;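 active = inhibition above the campaign mean plus 3 SD over all tested compounds, cut at about 24% in these data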;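 note: cytokine-independent growth of Ba/F3 cells driven by EpoR plus mutant JAK2; 0% = DMSO-treated cells and 100% = JAK inhibitor I control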
IEC-6 cytotox cf: cytotoxic compounds in IEC-6 epithelial cells, confirmation, cytotoxicity control, cell-based, luminescence; hit rate 63% among 1,900; shares compounds with IEC-6 cytotox; IEC-6 rat intestinal epithelial viability; inhibition, % at 5 µM;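 note: 0% = vehicle and 100% = reference cytotoxic drug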
* hit, by the source's call; ? = inconclusive; / = not tested or not shown. Cut-off read from the data, not from the text of the source, unless noted: active = inhibition above about 22%; inactive = the rest.

SMILES	APP transl inh	BaF3 parental	IEC-6 cytotox	KLF5 inhibitor	aSyn 5UTR inh	Ba/F3 V617F tox	IEC-6 cytotox cf
O=S(=O)(Nc1ccc(F)cc1Cl)c1ccc(-c2cnc(C3CC3)o2)cc1	/	/	82*	55	68*	/	52*
CC(C)[C@H](NC(=O)c1ccccc1Cl)C(=O)Nc1nc(-c2ccccn2)cs1	3	12	40*	27	64*	0	40*
CCOC(=O)C1=C(c2ccccc2)N=C2SCC(=O)N2C1c1ccc(OC)c(OC)c1 (stereo not given)	-6	0	3	-47	-2	-4	/
COc1ccc(Nc2nc(N)c(C(=O)c3ccc(F)cc3)s2)cc1	/	/	74*	48	70*	/	57*
C/C(=N\NC(=O)c1nnn(-c2nonc2N)c1CN(C)c1ccccc1)c1ccccc1O	/	/	51*	37	43	/	50*
CCCC(=O)Nc1sc2c(c1C#N)CCCCC2	-14	5	5	-162	-167	1	/
CC(C)(C)c1ccc(OCCC(=O)Nc2cccc(S(=O)(=O)N3CCOCC3)c2)cc1	/	/	0	4	4	/	/
O=C(Nc1cnn(Cc2ccc(Cl)cc2)c1)c1ccc([N+](=O)[O-])cc1	13	2	-3	6	22	-1	/
Cc1ccc(NC(=S)NCCC2=CCCCC2)cc1	-95	12	8	-45	-137	7	/
O=C(O)c1ccc(COc2ccccc2Cl)cc1	-10	-1	-3	-24	-15	-4	/
Cc1cnc(NC(=O)CC(C)c2ccccc2)s1 (stereo not given)	/	/	33*	28	-196	/	23*
COc1ccc(OCC(=O)Nc2ccccc2N2CCCCC2)cc1	/	/	70*	56	21	/	42*
CCOC(=O)c1[nH]c2c(c1C)C(=O)CC(c1ccc(F)cc1)C2 (stereo not given)	92*	56*	42*	11	?	56*	60*
COc1ccc(-c2n[nH]c3c2CN(C(=O)c2ccc(OC)c(OC)c2)CC3)cc1	/	/	40*	29	24	/	22
COc1ccc(CNC(=O)C[C@H]2C(=O)N(CCc3ccccc3)C[C@@H]2Cc2ccccc2)cc1	/	/	-4	7	-20	/	/
O=C(CCc1ccccc1)Nc1ccccc1F	/	0	-2	-122	-135	-3	/
COc1ccccc1C1CC(=O)Nc2cc3c(cc21)OCCO3 (stereo not given)	95*	72*	75*	64*	47	73*	60*
Cc1nc2ccccc2c(=O)n1/N=C/c1ccc(F)cc1	/	/	-3	-54	-53	/	/
CCc1ccc(S(=O)(=O)Nc2cc3c(cc2C)n(C)c(=O)n3C)cc1	/	/	48*	40	-92	/	40*
CCOP(=O)(OCC)C(NC(=O)/C=C/c1ccc(OC)cc1)c1ccccc1 (stereo not given)	-6	2	0	-15	-11	-1	/
CN1/C(=C/C(=O)CSc2ccccc2C(=O)O)C(C)(C)c2ccccc21	/	6	5	-3	3	1	/
COc1ccc(C2=Nn3c(nnc3-c3ccccn3)SC2)cc1OC	-8	10	1	-7	?	5	/
Cc1ccc(C)c(NC(=O)CCN2C(=O)[C@@H]3Cc4ccccc4CN3C2=O)c1	/	/	1	-2	-4	/	/
Cc1c(Cl)cccc1NC(=O)Cn1nc(C)n2cccc2c1=O	/	/	-4	-34	5	/	/
Cc1ccnc(NC(c2cccnc2)c2ccc3cccnc3c2O)c1 (stereo not given)	7	4	-2	6	-9	2	/
Cc1cccc(NC2=NC(C)(C)N=C(N)N2)c1	4	101*	77*	20	98*	99*	70*
Cn1c2ccccc2c2cc(C(=O)NNC(=O)CCl)sc21	-7	1	27*	12	-7	22	17
C=CCSc1nsc(NC(=O)Nc2ccc(F)cc2)n1	/	/	32*	-13	10	/	48*
Brc1ccc(CSc2nnc(-c3ccccn3)n2Cc2ccco2)cc1	4	10	28*	5	9	1	22
